A selection: hits, their analogues and other compounds. The true share with any hit is near 11%.
hNpr1 antagonist: Natriuretic polypeptide receptor (hNpr1) antagonism - Primary qHTS; Atrial natriuretic peptide receptor 1 (Homo sapiens), P16066; HEK293 hNpr1 GloSensor cGMP, ANP-stimulated luminescence; Potency, µM (titrated, usually from 46.3 µM), without a hit: at the top dose activity change, negative = inhibition, hits mostly inhibitors; 76,000 compounds, 1.6% hits; AID 1347048, 2019; calls by dose curve; note: nearly all actives have a fitted effect of over 60% in size
Target sequence (P16066 whole entry, looked up): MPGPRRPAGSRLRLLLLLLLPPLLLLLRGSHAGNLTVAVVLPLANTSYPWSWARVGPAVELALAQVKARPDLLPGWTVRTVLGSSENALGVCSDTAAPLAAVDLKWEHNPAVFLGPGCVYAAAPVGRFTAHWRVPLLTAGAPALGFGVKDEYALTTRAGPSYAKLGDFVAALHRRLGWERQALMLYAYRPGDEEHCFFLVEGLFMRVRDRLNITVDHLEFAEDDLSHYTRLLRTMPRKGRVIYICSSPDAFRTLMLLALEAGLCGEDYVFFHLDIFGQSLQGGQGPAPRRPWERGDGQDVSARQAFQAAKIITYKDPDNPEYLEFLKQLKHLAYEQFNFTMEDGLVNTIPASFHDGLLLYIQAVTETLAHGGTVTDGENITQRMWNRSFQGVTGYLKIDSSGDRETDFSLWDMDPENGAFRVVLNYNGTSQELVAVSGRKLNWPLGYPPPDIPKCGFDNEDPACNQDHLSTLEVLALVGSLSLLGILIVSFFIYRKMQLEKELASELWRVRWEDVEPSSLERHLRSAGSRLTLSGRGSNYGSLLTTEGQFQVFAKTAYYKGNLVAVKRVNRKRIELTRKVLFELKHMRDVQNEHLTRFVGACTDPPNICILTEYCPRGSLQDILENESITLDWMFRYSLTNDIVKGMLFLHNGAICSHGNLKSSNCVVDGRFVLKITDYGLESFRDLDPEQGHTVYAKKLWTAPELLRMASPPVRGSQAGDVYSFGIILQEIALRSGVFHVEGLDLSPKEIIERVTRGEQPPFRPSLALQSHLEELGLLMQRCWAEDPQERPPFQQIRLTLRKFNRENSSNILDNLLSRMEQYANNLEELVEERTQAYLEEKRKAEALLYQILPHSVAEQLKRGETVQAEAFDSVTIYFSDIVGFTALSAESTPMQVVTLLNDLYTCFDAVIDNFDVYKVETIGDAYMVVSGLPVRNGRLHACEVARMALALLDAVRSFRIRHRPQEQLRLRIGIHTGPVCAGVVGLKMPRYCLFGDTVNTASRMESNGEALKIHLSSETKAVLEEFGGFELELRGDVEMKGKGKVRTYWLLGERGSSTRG
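HEK293 cells stably expressing human Npr1 and cGMP GloSensor pGS-40F, loaded 2 h with 2% GloSensor reagent, given compound 30 min at room temperature. Luminescence read before and 20 min after 0.1 nM hNppA.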
HEK293 tox: Cytotoxic Profiling in HEK 293 Cell Line of Diverse Libraries Using Quantitative High-Throughput Screening; HEK 293 viability, ATP luminescence (CellTiter-Glo), 48-72 h; Potency, µM (top dose mostly 115 µM), for inactives: top-dose activity change, negative = cytotoxicity, hits mostly inhibitors; 94,000 compounds, 6.6% hits; AID 1345083, 2018; note: nearly all actives have a fitted effect of over 60% in size
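Read-out: CellTiter-Glo ATP luminescence. Cells: HEK 293, 250 cells/well. Exposure: 48 or 72 hr, 37 degree Celsius.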
Luciferase inh: Firefly luciferase inhibition profiling of diverse chemical library using quantitative high-throughput screening; 76,000 compounds, 2.5% hits; AID 1347043, 2019; purified P. pyralis luciferase, luminescence, biochemical; Potency, µM (highest dose often 115 µM), actives largely listed as inhibitors; note: nearly all actives have a fitted effect of over 65% in size
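Inhibitors were tested against purified firefly luciferase in a biochemical, low-substrate format (both substrates at 10uM) and luminescence measured with a CCD imager.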
NIH3T3 tox: Cytotoxic Profiling in NIH 3T3 Cell Line of Diverse Libraries Using Quantitative High-Throughput Screening; Potency, µM (top dose mostly 96.7 µM), for inactives: at the highest dose activity change, negative = cytotoxicity, most hits filed as inhibitors; NIH 3T3 viability, CellTiter-Glo ATP luminescence, 48-72 h; 94,000 compounds, 4.3% hits; AID 1345082, 2018; note: nearly all actives have a fitted effect of over 55% in size
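Viability of NIH 3T3 cells after 48 or 72 hr compound treatment at 37 °C was assessed by CellTiter-Glo, with luminescence imaged following a 10 min room-temperature step.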
Starred values were filed as active, the others as inactive; [ ] = dose if it differs, or a comment. Unless noted, calls come from the whole dose curve; as a rule, active = well fitted curve in the direction sought with a large enough effect; inconclusive = small, poorly fitted or top-dose-only effect, or another doubt; inactive = no such curve, though single readings can be large; an effect the other way counts as inactive or inconclusive. % is set by controls: 0 for no effect and ±100 for the full control effect; potency is the fitted concentration of half-maximal effect.

`Oc1ccccc1-c1cc(-c2cccnc2)c2cncn2c1` gave hNpr1 antagonist -22%[70.6 µM], HEK293 tox 100µM*, Luciferase inh inactive and NIH3T3 tox inconclusive.
For COc1ccc2nc([C@H]3CCN(CCCc4ccccc4)C3)[nH]c2c1 the results were hNpr1 antagonist 0%[70.6 µM], HEK293 tox 63µM*, Luciferase inh 71µM* and NIH3T3 tox inconclusive.
For Cc1ccc(-c2ccccc2CN2CCN(C(=O)N(C)C)CC2)cc1Cl the results were HEK293 tox 32µM* and NIH3T3 tox inconclusive.
For O=C1Nc2ccccc2CC12CCCCN2Cc1ccc(F)cc1 (stereo not given) the results were hNpr1 antagonist -2%[70.6 µM], HEK293 tox 79µM*, Luciferase inh inactive and NIH3T3 tox inconclusive.
O=C(N[C@H]1CCN2C(=O)c3cc(-c4ccccc4F)ccc3NC(=O)[C@@H]2C1)c1ccc(F)c(Cl)c1 was read as hNpr1 antagonist inconclusive, HEK293 tox 10µM*, Luciferase inh inactive and NIH3T3 tox 10µM*.
Screening O=C(NCc1ccccc1F)C1CCN(c2ccnc3ccnn23)CC1 returned HEK293 tox 16µM* and NIH3T3 tox inconclusive.
`CN1CCN(C(=O)C2CCN(c3ccnc4ccnn34)CC2)CC1` gave HEK293 tox -20%[172 µM] and NIH3T3 tox inconclusive.
For Cc1nn(-c2ccccc2)c2c1C(C(C)C)N(C1CCCN(C(=O)C3CC3)C1)C2=O (stereo not given) the results were HEK293 tox 28µM* and NIH3T3 tox inconclusive.
Screening Cc1ccc2nc(CO[C@H]3CN(Cc4ccc(C(=O)O)cc4)C[C@H]3F)[nH]c2c1 returned hNpr1 antagonist -1%[70.6 µM], HEK293 tox -5%[172 µM], Luciferase inh inconclusive and NIH3T3 tox inactive.
`COc1cccc(CN2CCCCCCNC(=O)CC2c2ccccc2)c1` (stereo not given) gave hNpr1 antagonist -29%, HEK293 tox inconclusive, Luciferase inh inactive and NIH3T3 tox inconclusive.
`O=C(NCc1ccc2c(c1)OCO2)C1CC(c2ccccc2)CN(C(=O)c2ccccc2F)C1` (stereo not given) gave hNpr1 antagonist -24%, HEK293 tox inconclusive, Luciferase inh inactive and NIH3T3 tox inconclusive.
For Cc1cccc(C(=O)N2CCCN(c3cc(-c4ccc(Cl)cc4)[nH]n3)CC2)c1 the results were hNpr1 antagonist -30%, HEK293 tox inconclusive, Luciferase inh inactive and NIH3T3 tox inconclusive.
COc1ccc(CCN(C)C(=O)CC(c2cccc(F)c2)c2cn(C)c3ccccc23)cc1OC (stereo not given) was read as hNpr1 antagonist -25%, HEK293 tox 40µM*, Luciferase inh inactive and NIH3T3 tox inconclusive.
For Cc1cc(C)c2[nH]c(C(=O)N(C)Cc3ccc4nsnc4c3)c(C)c2c1 the results were hNpr1 antagonist 4%, HEK293 tox inconclusive, Luciferase inh inactive and NIH3T3 tox inconclusive.
`Cc1ccc(NC(=O)Cn2c(C)cc3nc4n(c(=O)c32)CCCCC4)cc1Cl` gave hNpr1 antagonist -14%, HEK293 tox 28µM*, Luciferase inh inactive and NIH3T3 tox 40µM*.
`COc1ccc(C(=O)N2CC(Oc3ccc(F)cc3C)C2)cc1` gave hNpr1 antagonist -3%[70.6 µM], HEK293 tox inconclusive, Luciferase inh inactive and NIH3T3 tox inconclusive.
Screening O=C(NCCc1ccc(Cl)cc1)c1ccc2nnc(Cc3ccc(Cl)cc3)n2c1 returned HEK293 tox 28µM* and NIH3T3 tox 28µM*.
Screening COc1ccc2nc([C@H]3CCN(Cc4cccc(Cl)c4)C3)[nH]c2c1 returned hNpr1 antagonist inconclusive, HEK293 tox inconclusive, Luciferase inh inactive and NIH3T3 tox inconclusive.
For CCOC(=O)C1CCCN(C(=O)Cc2ccc(N(Cc3cccc(C)c3)C(=O)c3ccco3)cc2)C1 (stereo not given) the results were hNpr1 antagonist -5%, HEK293 tox inconclusive, Luciferase inh inactive and NIH3T3 tox inconclusive.
